Details in all cases: mRNA level, 48 h; actives raise or lower the signal
Read-out in test [1]: Protein phosphatase 2A (PPP2R4), PTPA (gene 5524)
The test can be described thus: LTEA_HepaRG_PPP2R4: Life Technologies and Expression Analysis (LTEA) Assay for Protein phosphatase 2A (PPP2R4) using HepaRG (AID 2283522). The method in brief: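 Using HepaRG cultures maintained in 0.5% DMSO, chemicals are tested 48 h at up to 100 uM in duplicate. Induction or suppression of PPP2R4 mRNA, measured by qRT-PCR, is fitted bidirectionally against the vehicle baseline.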

Read-out in test [2]: Phosphatase and tensin (PTEN), PTEN (gene 5728)
As to the kind of experiment: LTEA_HepaRG_PTEN: Life Technologies and Expression Analysis (LTEA) Assay for Phosphatase and tensin (PTEN) using HepaRG (AID 2283523). In a few lines: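 Read-out: TaqMan qRT-PCR of PTEN transcript, normalized to three housekeeping genes, fitted in both directions against 0.5% DMSO. Differentiated human HepaRG cultures received chemicals for 48 h, eight-point half-log series topping at 100 uM.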

Read-out in test [3]: solute carrier (SLC22A1), SLC22A1 (gene 6580)
The test can be described thus: LTEA_HepaRG_SLC22A1: Life Technologies and Expression Analysis (LTEA) Assay for solute carrier (SLC22A1) using HepaRG (AID 2283524).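 Further: differentiated human HepaRG liver cells in serum-free induction medium.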 In a few lines: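 Transcript level of SLC22A1 quantified by qRT-PCR (normalized to three housekeeping genes) after 48 h chemical exposure of HepaRG cells, eight concentrations up to 100 µM, half-log steps, 0.5% DMSO vehicle. Gain or loss relative to DMSO fitted bidirectionally.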

Read-out in test [4]: Pyruvate Dehydrogenase Kinase 4 (PDK4), PDK4 (gene 5166)
The test can be described thus: LTEA_HepaRG_PDK4: Life Technologies and Expression Analysis (LTEA) Assay for Pyruvate Dehydrogenase Kinase 4 (PDK4) using HepaRG (AID 2283525). The method in brief:
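Readout is qRT-PCR of PDK4 transcript, normalized to three housekeeping genes, with bidirectional fitting against 0.5% DMSO vehicle. Differentiated HepaRG cells were treated 48 h in serum-free induction medium, duplicate wells, eight-point half-log series topping at 100 uM.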

Read-out in test [5]: NAD(P)H dehydrogenase [quinone] 1 (NQO1), NQO1 (gene 1728)
As to the kind of experiment: LTEA_HepaRG_NQO1: Life Technologies and Expression Analysis (LTEA) Assay for NAD(P)H dehydrogenase [quinone] 1 (NQO1) using HepaRG (AID 2283526). The method in brief:
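In this assay, gene expression is read by qRT-PCR after 48 h exposure of HepaRG cells to eight concentrations (max 100 uM, half-log) in 0.5% DMSO. Each chemical runs in duplicate, and activity is scored relative to vehicle.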

Read-out in test [6]: Nuclear factor erythroid 2-related factor 2 (Homo sapiens) (UniProt Q16236)
The test can be described thus: LTEA_HepaRG_NFE2L2: Life Technologies and Expression Analysis (LTEA) Assay for Nuclear factor erythroid 2-related factor 2 (NFE2L2) Transcription Factor using HepaRG (AID 2283527).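 On outcome: TaqMan qRT-PCR transcript level normalised to ACTB GAPDH and POLR2A housekeeping genes.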 In a few lines:
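NFE2L2 transcript level was read by qRT-PCR (housekeeping ACTB/GAPDH/POLR2A normalisation) after 48 h chemical treatment of HepaRG in serum-free induction medium. Duplicate 8-point half-log curves, top 100 uM, 0.5% DMSO vehicle; up- or down-regulation fitted against vehicle.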

Read-out in test [7]: succinate dehydrogenase complex iron sulfur subunit B (SDHB), SDHB (gene 6390)
As to the kind of experiment: LTEA_HepaRG_SDHB: Life Technologies and Expression Analysis (LTEA) Assay for succinate dehydrogenase complex iron sulfur subunit B (SDHB) using HepaRG (AID 2283528). In a few lines: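 HepaRG cells (~100,000/well, plated 48 h) exposed in duplicate for 48 h in serum-free induction medium to 8-point half-log series from 100 uM in 0.5% DMSO; mRNA by qRT-PCR normalised to ACTB, GAPDH, POLR2A; bidirectional fit versus DMSO.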

Read-out in test [8]: Signal transducer and activator of transcription 3 (Homo sapiens) (UniProt P40763)
The test can be described thus: LTEA_HepaRG_STAT3: Life Technologies and Expression Analysis (LTEA) Assay for Signal transducer and activator of transcription (STAT3) using HepaRG (AID 2283529). The method in brief: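 STAT3 transcript quantified by qRT-PCR against three housekeeping genes (ACTB, GAPDH, POLR2A), fitted both directions relative to DMSO. HepaRG cultures exposed 48 h to eight half-log concentrations, top 100 uM, 0.5% DMSO, serum-free induction medium.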

Read-out in test [9]: solute carrier (SLCO1B1), SLCO1B1 (gene 10599)
As to the kind of experiment: LTEA_HepaRG_SLCO1B1: Life Technologies and Expression Analysis (LTEA) Assay for solute carrier (SLCO1B1) using HepaRG (AID 2283530). The method in brief:
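SLCO1B1 transcript levels were quantified by TaqMan qRT-PCR using three housekeeping genes for normalization. This followed 48 h chemical exposure (100 uM top, half-log, 8 points, 0.5% DMSO) of HepaRG liver cells, with gain or loss fitted relative to DMSO.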

Read-out in test [10]: sulfotransferase 2A1 (SULT2A1), SULT2A1 (gene 6822)
As to the kind of experiment: LTEA_HepaRG_SULT2A1: Life Technologies and Expression Analysis (LTEA) Assay for sulfotransferase 2A1 (SULT2A1) using HepaRG (AID 2283531). In a few lines:
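Expression change of SULT2A1, by qRT-PCR with three housekeeping-gene normalization, was scored bidirectionally versus DMSO. Cells: differentiated HepaRG, dosed in duplicate for 48 h across 8 points, highest 100 µM, half-log dilution, 0.5% DMSO.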

Read-out in test [11]: Transforming Growth Factor (TGFA), TGFA (gene 7039)
The test can be described thus: LTEA_HepaRG_TGFA: Life Technologies and Expression Analysis (LTEA) Assay for Transforming Growth Factor (TGFA) using HepaRG (AID 2283532). The method in brief:
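TGFA transcript quantified by qRT-PCR (Fluidigm arrays) against three housekeeping genes, after 48 hours chemical treatment of HepaRG cells. Top concentration 100 uM with half-log dilutions, 8 points, duplicates, 0.5% DMSO.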

Read-out in test [12]: Transforming Growth Factor (TGFB1), TGFB1 (gene 7040)
As to the kind of experiment: LTEA_HepaRG_TGFB1: Life Technologies and Expression Analysis (LTEA) Assay for Transforming Growth Factor (TGFB1) Transporter using HepaRG (AID 2283533). In a few lines: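 TGFB1 transcript measured by qRT-PCR with normalisation to three housekeeping genes (ACTB, GAPDH, POLR2A); human HepaRG line treated in duplicate for 48 hr with an 8-point series topping at 100 uM, 0.5% DMSO vehicle, bidirectionally fitted.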

Read-out in another test: TIMP1, TIMP1 (gene 7076)
The test can be described thus: LTEA_HepaRG_TIMP1: Life Technologies and Expression Analysis (LTEA) Assay for TIMP1 using HepaRG (AID 2283534). The method in brief: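 Bidirectional change in TIMP1 transcript versus 0.5% DMSO, measured by TaqMan qRT-PCR with three housekeeping genes for normalization. HepaRG human liver cells dosed 48 h in duplicate, top concentration 100 uM with half-log dilutions.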

Read-out in test [13]: Tumor necrosis factor receptor 1 (TNFRSF1A), TNFRSF1A (gene 7132)
The test can be described thus: LTEA_HepaRG_TNFRSF1A: Life Technologies and Expression Analysis (LTEA) Assay for Tumor necrosis factor receptor 1 (TNFRSF1A) using HepaRG (AID 2283535). The method in brief: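 mRNA measured by qRT-PCR (TaqMan, Fluidigm arrays) against ACTB/GAPDH/POLR2A housekeepers after 48 h chemical exposure of HepaRG cells. Top concentration 100 uM, half-log 8-point series, duplicates; vehicle 0.5% DMSO, both fit directions.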

Read-out in test [14]: Thyroid Hormone Responsive (THRSP), THRSP (gene 7069)
The test can be described thus: LTEA_HepaRG_THRSP: Life Technologies and Expression Analysis (LTEA) Assay for Thyroid Hormone Responsive (THRSP) using HepaRG (AID 2283536). The method in brief:
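THRSP transcript quantified by Fluidigm qRT-PCR against three housekeeping genes after 48 h chemical exposure of HepaRG cells in serum-free induction medium; eight-point half-log series, top 100 uM, 0.5% DMSO vehicle, duplicate wells.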

Read-out in test [15]: Cellular tumor antigen p53 (Homo sapiens) (UniProt P04637)
The test can be described thus: LTEA_HepaRG_TP53: Life Technologies and Expression Analysis (LTEA) Assay for Tumor Protein P53 (TP53) using HepaRG (AID 2283537). In a few lines:
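Differentiated HepaRG cells in serum-free induction medium exposed 48 h in duplicate to 8 half-log concentrations, top 100 uM, 0.5% DMSO. TP53 mRNA by TaqMan qRT-PCR (Fluidigm), normalized to ACTB, GAPDH, POLR2A; fitted bidirectionally versus DMSO.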

Read-out in test [16]: UDP glucuronosyltransferase (UGT1A1), UGT1A1 (gene 54658)
As to the kind of experiment: LTEA_HepaRG_UGT1A1: Life Technologies and Expression Analysis (LTEA) Assay for UDP glucuronosyltransferase (UGT1A1) using HepaRG (AID 2283538). The method in brief: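 mRNA induction or loss of UGT1A1, by TaqMan qRT-PCR, in duplicate HepaRG wells after 48 h exposure to half-log dilutions topping at 100 uM; DMSO (0.5%) served as baseline.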

Read-out in test [17]: UDP glucuronosyltransferase (UGT1A6), UGT1A6 (gene 54578)
The test can be described thus: LTEA_HepaRG_UGT1A6: Life Technologies and Expression Analysis (LTEA) Assay for UDP glucuronosyltransferase (UGT1A6) using HepaRG (AID 2283539). In a few lines:
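Expression was quantified by TaqMan qRT-PCR on Fluidigm arrays with ACTB/GAPDH/POLR2A normalization and bidirectional fitting against 0.5% DMSO. HepaRG cells (~100,000/well) were treated in duplicate for 48 h at eight half-log concentrations up to 100 uM in serum-free induction medium.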

Read-out in test [18]: X-box binding protein 1 (XBP1), XBP1 (gene 7494)
As to the kind of experiment: LTEA_HepaRG_XBP1: Life Technologies and Expression Analysis (LTEA) Assay for X-box binding protein 1 (XBP1) using HepaRG (AID 2283540). In a few lines:
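XBP1 transcript by qRT-PCR (housekeeping-normalized: ACTB, GAPDH, POLR2A) after 48 h chemical treatment of HepaRG cells, 8-point half-log series topping at 100 uM, vehicle 0.5% DMSO. Gain and loss of signal fitted relative to DMSO.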

The source made the active and inactive calls. How the source made its calls: active means hit-call score of the fitted dose curve at least 0.9, where 1 is the maximum; inactive means score below 0.9.

Signal transducer and activator of transcription 3 (Homo sapiens), sequence (P40763 whole entry, looked up): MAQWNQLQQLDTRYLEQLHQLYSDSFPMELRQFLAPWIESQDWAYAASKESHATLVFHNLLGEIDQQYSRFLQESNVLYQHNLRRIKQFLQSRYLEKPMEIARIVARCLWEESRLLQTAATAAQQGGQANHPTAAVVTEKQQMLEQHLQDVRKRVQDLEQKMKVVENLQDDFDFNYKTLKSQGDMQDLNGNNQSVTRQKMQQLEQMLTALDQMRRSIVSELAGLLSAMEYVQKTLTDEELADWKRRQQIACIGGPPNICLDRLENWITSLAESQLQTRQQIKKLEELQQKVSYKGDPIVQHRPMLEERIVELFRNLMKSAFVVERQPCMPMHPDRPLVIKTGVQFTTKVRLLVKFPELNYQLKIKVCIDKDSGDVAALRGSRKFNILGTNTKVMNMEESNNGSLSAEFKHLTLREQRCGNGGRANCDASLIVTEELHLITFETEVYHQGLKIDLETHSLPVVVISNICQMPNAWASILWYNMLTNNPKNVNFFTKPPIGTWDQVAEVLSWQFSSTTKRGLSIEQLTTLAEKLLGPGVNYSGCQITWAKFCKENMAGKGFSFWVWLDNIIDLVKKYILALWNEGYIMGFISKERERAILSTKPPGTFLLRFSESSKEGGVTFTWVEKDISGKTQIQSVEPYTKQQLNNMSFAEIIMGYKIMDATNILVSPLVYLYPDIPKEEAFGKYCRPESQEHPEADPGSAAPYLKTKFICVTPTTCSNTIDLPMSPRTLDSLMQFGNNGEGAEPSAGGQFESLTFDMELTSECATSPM
Cellular tumor antigen p53 (Homo sapiens), sequence (P04637 whole entry, looked up): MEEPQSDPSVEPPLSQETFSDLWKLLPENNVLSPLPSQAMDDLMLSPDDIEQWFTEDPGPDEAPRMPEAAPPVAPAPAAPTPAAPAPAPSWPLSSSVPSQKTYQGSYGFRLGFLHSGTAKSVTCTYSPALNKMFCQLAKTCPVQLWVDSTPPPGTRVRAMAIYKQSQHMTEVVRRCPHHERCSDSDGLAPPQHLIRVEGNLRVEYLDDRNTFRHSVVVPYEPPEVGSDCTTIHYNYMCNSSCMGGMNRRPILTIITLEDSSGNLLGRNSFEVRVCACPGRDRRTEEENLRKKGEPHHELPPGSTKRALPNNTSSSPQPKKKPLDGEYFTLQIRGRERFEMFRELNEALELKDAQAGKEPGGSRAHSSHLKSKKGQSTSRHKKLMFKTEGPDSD
Nuclear factor erythroid 2-related factor 2 (Homo sapiens), sequence (Q16236 whole entry, looked up): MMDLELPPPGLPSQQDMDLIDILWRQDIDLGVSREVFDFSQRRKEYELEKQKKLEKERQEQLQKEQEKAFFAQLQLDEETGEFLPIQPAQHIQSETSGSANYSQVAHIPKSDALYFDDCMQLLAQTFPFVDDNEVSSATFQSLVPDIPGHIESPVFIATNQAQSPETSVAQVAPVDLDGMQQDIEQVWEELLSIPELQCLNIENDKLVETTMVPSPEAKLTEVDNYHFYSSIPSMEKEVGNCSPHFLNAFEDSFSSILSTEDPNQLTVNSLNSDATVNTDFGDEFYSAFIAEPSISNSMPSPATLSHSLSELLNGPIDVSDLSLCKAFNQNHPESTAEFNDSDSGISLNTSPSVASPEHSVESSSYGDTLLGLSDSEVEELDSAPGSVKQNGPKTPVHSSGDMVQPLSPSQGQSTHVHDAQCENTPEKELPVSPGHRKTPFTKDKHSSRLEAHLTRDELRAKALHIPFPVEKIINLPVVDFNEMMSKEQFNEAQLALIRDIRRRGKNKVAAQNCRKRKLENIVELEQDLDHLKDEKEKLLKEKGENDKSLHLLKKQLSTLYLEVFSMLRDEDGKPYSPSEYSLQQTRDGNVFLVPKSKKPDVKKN

With `CCCCCCCCCCCCCCCCOS(=O)(=O)O`, the result in test [1], in test [2], in test [5], in [6], in test [7] and in test [8] was inactive. The compound was called inactive in test [9], in test [10], in test [11], in test [12], in test [13] and in test [15]. The compound was classed as inactive in test [16], in test [17] and in [18]. Moreover, the AC50 was 38.6 µM (active) in [3]; 10.8 µM (active) in [4]; 351 nM (active) with TIMP1, TIMP1 (gene 7076); 41.1 µM (active) in [14].
For the compound `O=C1CN(N=Cc2ccc([N+](=O)[O-])o2)C(=O)N1`, the result in test [1], in test [2], in test [5], in [8], in test [9] and in test [10] was inactive. Moreover, the outcome is “inactive” in test [11]; “inactive” in test [12]; “inactive” with TIMP1, TIMP1 (gene 7076); “inactive” in test [13]; “inactive” in [15]; “inactive” in [16]. Moreover, the compound was called inactive in [17] and in test [18]. The AC50 in test [3] is 32.7 µM (active); in [4], 57.6 µM (active); in [7], 16.1 µM (active); in [14] it was 9.92 µM (active).
For the compound `c1ccc(C(O[C@@H]2CCCN(CCc3ccc4c(c3)OCO4)C2)c2ccccc2)cc1`, the AC50 in [1] was 50 µM (active); in test [2], 79.6 µM (active); in test [3] it was 79.2 µM (active); in test [4], 73.5 µM (active); in test [5], 78.9 µM (active); in test [6], 67.8 µM (active). Also, the AC50 in test [9] was 86.5 µM (active); in test [10], 79.3 µM (active); in [11] it was 77.1 µM (active); in test [12], 9.92 µM (active); in test [13], 85.9 µM (active); in [15] it was 75.4 µM (active). In addition, the AC50 in test [16] is 79.1 µM (active); in [17], 83 µM (active). Moreover, the outcome was “inactive” in test [7]; “inactive” in [8]; “inactive” in the test with TIMP1, TIMP1 (gene 7076); “inactive” in test [18].

As usually defined, the AC50 is the midpoint of the concentration-response curve, whichever way the signal moves.
